Screens from PubChem BioAssay.
Sampled rows, rich in hits. Any-hit rate of the full collection: about 1.9%.
eIF4E-4G inh: eIF4E/eIF4G interaction inhibition in translation initiation. P63073+Q04637. TR-FRET eIF4E-eIF4GI(517-606) binding, 2 h. inhibition, % at 21.7 µM. 0.37% of 220,000 active. AID 782;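 active means inhibition above about 30%, limit read from the data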;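 further: 0% = full FRET control wells and 100% = background wells lacking eIF4GI fragment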
MLLE-PAM2 inh: blocks PAM2 peptide binding to the PABP1 MLLE domain; P11940; 0.36% of 360,000 active; GST-MLLE / FITC-PAM2 fluorescence polarization; AID 588489; inhibition, % at 20 µM; in the data active means inhibition above about 35%, passing the limit was not always enough;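 further: plate controls were DMSO wells with GST-MLLE for no effect and wells lacking GST-MLLE protein for full effect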
14-3-3 Bad inh: disrupts binding of bovine 14-3-3 zeta to phospho-Bad peptide | P63103 | TR-FRET 14-3-3zeta/Dy647-pBad peptide displacement, 1 h | inhibition, % at 21.7 µM | 0.71% of 220,000 active | AID 781;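 active means inhibition above about 70%, limit read from the data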;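 further: 0% = full 14-3-3 plus peptide FRET controls and 100% = background without 14-3-3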
eIF4H FP inh: inhibitors of RNA binding by human eIF4H; Q15056; eIF4H fluorescence polarization binding assay; inhibition, % at 35 µM; 0.94% of 290,000 active; AID 2012;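 further: calls also rest on retests at 20 µM and on dose response follow-up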
PABP FP inh: PABP-poly(A) binding inhibition | P11940 | PABP-poly(A) RNA binding, fluorescence polarization | AID 2014 | 1% of 290,000 active | calls only at 35 µM;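 further: calls also rest on retests at 20 µM and on dose response follow-up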
An asterisk follows results filed as active; ! = not active in a repeat; [ ] = another dose, or the depositor's remark. Unless noted, how the calls were made is not given here.

For Cc1cc(C)cc(N=Cc2[nH]c3ccc(Br)c(Cl)c3c2O)c1 the results were eIF4E-4G inh 3, MLLE-PAM2 inh -10, 14-3-3 Bad inh 4, eIF4H FP inh inconclusive and PABP FP inh active.
For CN(CC(=O)NC(=O)NCc1ccco1)Cc1nc2ccccc2c(=O)[nH]1 the results were eIF4E-4G inh 4, MLLE-PAM2 inh 8, 14-3-3 Bad inh -2, eIF4H FP inh 69* and PABP FP inh active.
For O=C(O)CCC(=O)Nc1ccccc1N1CCOCC1 the results were eIF4E-4G inh 0, MLLE-PAM2 inh 1, 14-3-3 Bad inh -3, eIF4H FP inh 14* and PABP FP inh active.
`C[C@@H]1CN([C@@H](C)CO)C(=O)CCCn2nncc2CO[C@H]1CN(C)C(=O)C1CC1` gave MLLE-PAM2 inh -3.
`COC(=O)C1=C(C)N(Cc2ccccc2)C(=NCC(C)C)N[C@H]1c1ccccc1` gave eIF4H FP inh 94 and PABP FP inh active.
`Cc1ccc(S(=O)(=O)N(C)C)cc1NC(=O)COC(=O)c1ccc2c(c1)OCO2` gave eIF4E-4G inh -5, MLLE-PAM2 inh -16, 14-3-3 Bad inh 7, eIF4H FP inh -4 and PABP FP inh inactive.
`O=C(NNS(=O)(=O)c1ccc(F)cc1)c1ccc(S(=O)(=O)N2CCCCC2)cc1` gave eIF4E-4G inh 1, MLLE-PAM2 inh 4, 14-3-3 Bad inh 4, eIF4H FP inh active and PABP FP inh inactive.
CCOc1ccc(N2C(=O)c3cccnc3C2Nc2ccc(Cl)cc2)cc1 (centres undefined) was read as eIF4E-4G inh -11, MLLE-PAM2 inh -9, 14-3-3 Bad inh 15, eIF4H FP inh -5 and PABP FP inh inactive.
Screening COc1ccc(NC(=O)CSc2nc(O)cc(=O)[nH]2)c(OC)c1 returned eIF4E-4G inh 96*, MLLE-PAM2 inh 16, 14-3-3 Bad inh -4, eIF4H FP inh -9 and PABP FP inh inactive.
For COc1cc2c(cc1OC)CN(C(=O)CSc1ccccc1C)CC2 the results were MLLE-PAM2 inh 46*.
`O=S1(=O)CC(N2CCCC2)CN1Cc1ccccc1` (centres undefined) gave MLLE-PAM2 inh -1.
`CCOc1ccc2c(c1)nc(SCC(=O)c1cccs1)n2C` gave eIF4E-4G inh 10, MLLE-PAM2 inh -111, 14-3-3 Bad inh 73*, eIF4H FP inh 3 and PABP FP inh inactive.
For O=C(CCN1N=C(c2ccccc2)CCC1=O)NCC1COc2ccccc2O1 (centres undefined) the results were MLLE-PAM2 inh 15, eIF4H FP inh 0 and PABP FP inh inactive.
`Cn1nccc1C(=O)Nc1nnc(C2CC2)s1` gave MLLE-PAM2 inh 23, eIF4H FP inh 0 and PABP FP inh inactive.
Screening COc1ccccc1N1CCN(C(=O)c2ccc(N(C)S(=O)(=O)c3ccccc3)cc2)CC1 returned MLLE-PAM2 inh 6, eIF4H FP inh -7 and PABP FP inh inactive.
For CCN(CC)c1ccc(/C=C(/C#N)c2nc3ccccc3[nH]2)c(OC(C)C)c1 the results were eIF4E-4G inh -3, MLLE-PAM2 inh 144, 14-3-3 Bad inh -6, eIF4H FP inh inconclusive and PABP FP inh inconclusive.
For O=c1c2ccccc2sn1-c1ccc(F)cc1 the results were MLLE-PAM2 inh 37*.
For COc1ccc(NC(=O)/C(C#N)=C\c2ccc(-c3cc(C(=O)O)ccc3C)o2)cc1 the results were MLLE-PAM2 inh 18, eIF4H FP inh 79* and PABP FP inh active.
`CCN1C/C(=C/c2cccs2)c2nc3ccccc3c(C(=O)O)c2C1` gave eIF4E-4G inh 0, MLLE-PAM2 inh 46, 14-3-3 Bad inh 10, eIF4H FP inh 62* and PABP FP inh active.
Screening CCOc1cc(C(=O)Nc2ccc3c4c(cccc24)C(=O)N3CC)cc(OCC)c1OCC returned eIF4E-4G inh 59*, MLLE-PAM2 inh -27, 14-3-3 Bad inh -2, eIF4H FP inh 0 and PABP FP inh inactive.
CCn1c(SCC(=O)Nc2ccccc2OC)nc2ccccc2c1=O was read as eIF4E-4G inh 69*[fluorescence artefact?], MLLE-PAM2 inh 3, 14-3-3 Bad inh -2, eIF4H FP inh 5 and PABP FP inh inactive.
For CCCS(=O)(=O)N1CCN(S(=O)(=O)c2ccccc2)CC1 the results were eIF4E-4G inh 64*, MLLE-PAM2 inh -7, 14-3-3 Bad inh 5, eIF4H FP inh -4 and PABP FP inh inactive.
`Fc1cccc(-n2c(-c3ccco3)nc3nc4ccccc4nc32)c1` gave eIF4E-4G inh -13, MLLE-PAM2 inh -45, 14-3-3 Bad inh -10, eIF4H FP inh 57 and PABP FP inh active.
Screening CC(C)On1c(SCC(=O)N(C)C)nc2ccccc2c1=O returned eIF4E-4G inh 9, 14-3-3 Bad inh 4, eIF4H FP inh 1 and PABP FP inh inactive.
Screening O=c1cc2c(=O)oc3cc(O)c(O)oc3c2c(O)c1O returned eIF4E-4G inh 22, MLLE-PAM2 inh 30, 14-3-3 Bad inh 89*, eIF4H FP inh 92* and PABP FP inh active.
`Cc1ccc(OCC(=O)Nc2ccc(N3CCCC3)cc2)cc1C` gave eIF4E-4G inh -17, MLLE-PAM2 inh 9, 14-3-3 Bad inh 74*[fluorescence artefact?], eIF4H FP inh 39 and PABP FP inh inactive.
For Cc1ccc(N2NC(=O)/C(=C/c3ccc(-c4ccc(Cl)c(C(=O)O)c4)o3)C2=O)cc1C the results were eIF4E-4G inh -2, MLLE-PAM2 inh -11, 14-3-3 Bad inh 0, eIF4H FP inh 1 and PABP FP inh inactive.
Screening Clc1ccc(N=c2ssnc2Cl)cc1 returned eIF4E-4G inh 31*[fluorescence artefact?], MLLE-PAM2 inh 27, 14-3-3 Bad inh 44, eIF4H FP inh -9 and PABP FP inh inactive.
Cc1nc(SCC(=O)O)c(C#N)c2c1CCCC2 was read as eIF4E-4G inh 21, MLLE-PAM2 inh -29, 14-3-3 Bad inh 39, eIF4H FP inh 108* and PABP FP inh active.
Cc1cc(C)cc(NC(=O)c2sc3nc(C)cc(C)c3c2N)c1 was read as MLLE-PAM2 inh 25, eIF4H FP inh -3 and PABP FP inh inactive.
CCOc1ccc2nc3cc(N=Nc4ccc(N)nc4N)ccc3c(N)c2c1 was read as MLLE-PAM2 inh 82*.
`C=CCn1c(C)cc(-c2csc(N)n2)c1C` gave eIF4E-4G inh 7, MLLE-PAM2 inh 28, 14-3-3 Bad inh 66, eIF4H FP inh inconclusive and PABP FP inh inconclusive.
O=S(=O)(NCC(c1ccco1)N1CCCCC1)c1cccc(C(F)(F)F)c1 (centres undefined) was read as MLLE-PAM2 inh -16.
Screening Cc1oc(-c2ccc(Cl)cc2)cc1C(=O)O returned eIF4E-4G inh 5, MLLE-PAM2 inh -1, 14-3-3 Bad inh 9, eIF4H FP inh 1 and PABP FP inh inactive.
